Test results reported in PubChem BioAssay (NCI).
This is part of a sample that, as a whole, favours compounds with a hit. Of some 79,000 tested, about 15% had one in any assay. Values without a mark were called inactive. Activity calls are given as the source filed them. Rule as the data show it: active = growth inhibition above about 70%; inactive = the rest.

Assays:
[1] = NCI Yeast Anticancer Drug Screen. Data for the rad50 strain (AID 155);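 also: 0% = growth of vehicle-only cultures of the same strain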; conditions: S. cerevisiae rad50 strain growth inhibition, active compounds read high
Outline: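 Inhibition values express reduced yeast growth in compound-treated cultures relative to vehicle-treated controls.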

[2] = NCI Yeast Anticancer Drug Screen. Data for the mec2-1 strain (AID 157); conditions: S. cerevisiae mec2-1 strain, active compounds read high
Outline: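 Growth inhibition is read against vehicle-treated controls after compound exposure of the mec2-1 yeast strain, which is defective in DNA damage repair or cell cycle control.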

[3] = NCI Yeast Anticancer Drug Screen. Data for the sgs1 mgt1 strain (AID 161);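 also: 0% = growth of cultures given vehicle only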; conditions: S. cerevisiae sgs1 mgt1 strain, active compounds read high
Outline: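 This yeast growth screen uses a strain with defined DNA-repair lesions; compound-treated growth is compared with vehicle-treated growth.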

[4] = NCI Yeast Anticancer Drug Screen. Data for the cln2 rad14 strain (AID 165);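 also: 0% = growth equal to vehicle treated cultures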; conditions: S. cerevisiae cln2 rad14 strain, active compounds read high
Outline: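 Growth inhibition, relative to vehicle-treated controls, is the read-out. The test organism is a yeast strain with defined genetic alterations, cln2 rad14.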

[5] = NCI Yeast Anticancer Drug Screen. Data for the bub3 strain (AID 167); conditions: S. cerevisiae bub3 mutant strain, active compounds read high
Outline: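 Steps: expose the mutant yeast strain to compound; grow alongside vehicle-treated cultures; measure growth; express inhibition against the vehicle cultures.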

[6] = NCI Yeast Anticancer Drug Screen. Data for the mlh1 rad18 strain (AID 175); conditions: S. cerevisiae mlh1 rad18 strain growth inhibition, active compounds read high
Outline: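 Cells of a genetically altered yeast strain, deficient in DNA damage repair, were treated with compound. Their growth was then compared with that of vehicle-treated cultures to give inhibition.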

[7] = at 5.0 µM (retest, dose inferred, filed as 0.5)
[8] = at 50.0 µM (retest, dose inferred, filed as 5.0)

O=C1CSC(c2cccc([N+](=O)[O-])c2)N1c1ccc(-c2ccc(-n3c(-c4ccccc4)nc4ccccc4c3=O)cc2)cc1 (configuration not stated)
growth inhibition [1, 7]: -12% | growth inhibition [1, 8]: 72% (active) | growth inhibition ([1]; at 50.0 µM): 25.1% | growth inhibition [2, 7]: -2% | growth inhibition [2, 8]: 36% | growth inhibition ([2]; at 50.0 µM): 59.5% | growth inhibition [3, 7]: 2% | growth inhibition [3, 8]: 78% (active) | growth inhibition ([3]; at 50.0 µM): -29.4% | growth inhibition [4, 7]: 26% | growth inhibition [4, 8]: 48% | growth inhibition ([4]; at 50.0 µM): 34% | growth inhibition [5, 7]: -12% | growth inhibition [5, 8]: 91% (active) | growth inhibition ([5]; at 50.0 µM): 87.8% (active) | growth inhibition [6, 7]: 9% | growth inhibition [6, 8]: 90% (active) | growth inhibition ([6]; at 50.0 µM): 83.2% (active)

CC(=O)OCC(=O)[C@@]1(O)[C@H](C)C[C@H]2[C@@H]3C=C(C)C4=Cc5c(cnn5-c5ccccc5)C[C@]4(C)[C@@]3(F)[C@@H](O)C[C@@]21C
growth inhibition [1, 7]: 0% | growth inhibition [1, 8]: 81% (active) | growth inhibition ([1]; at 50.0 µM): 82.4% (active) | growth inhibition [2, 7]: 0% | growth inhibition [2, 8]: 36% | growth inhibition ([2]; at 50.0 µM): 69.5% | growth inhibition [3, 7]: 35% | growth inhibition [3, 8]: 91% (active) | growth inhibition ([3]; at 50.0 µM): 83.2% (active) | growth inhibition [4, 7]: 19% | growth inhibition [4, 8]: 88% (active) | growth inhibition ([4]; at 50.0 µM): 73.4% (active) | growth inhibition [5, 7]: -1% | growth inhibition [5, 8]: 79% (active) | growth inhibition ([5]; at 50.0 µM): 24.1% | growth inhibition [6, 7]: 46% | growth inhibition [6, 8]: 87% (active) | growth inhibition ([6]; at 50.0 µM): 87.7% (active)

COC(=O)c1cccc2cccc(C(=O)Nc3ccc(Cl)cc3)c12
growth inhibition [1, 7]: 68% | growth inhibition [1, 8]: 99% (active) | growth inhibition ([1]; at 50.0 µM): 90.2% (active) | growth inhibition [2, 7]: 67% | growth inhibition [2, 8]: 100% (active) | growth inhibition ([2]; at 50.0 µM): 93% (active) | growth inhibition [3, 7]: 58% | growth inhibition [3, 8]: 100% (active) | growth inhibition ([3]; at 50.0 µM): 92.3% (active) | growth inhibition [4, 7]: 42% | growth inhibition [4, 8]: 99% (active) | growth inhibition ([4]; at 50.0 µM): 92% (active) | growth inhibition [5, 7]: 82% (active) | growth inhibition [5, 8]: 82% (active) | growth inhibition ([5]; at 50.0 µM): 91.9% (active) | growth inhibition [6, 7]: 87% (active) | growth inhibition [6, 8]: 99% (active) | growth inhibition ([6]; at 50.0 µM): 90.3% (active)

CN(C)N=Nc1ccc(Cl)c2ncccc12
growth inhibition [1, 7]: 3% | growth inhibition [1, 8]: -2% | growth inhibition ([1]; at 50.0 µM): 0.2% | growth inhibition [2, 7]: -2% | growth inhibition [2, 8]: -2% | growth inhibition ([2]; at 50.0 µM): 2.1% | growth inhibition [3, 7]: 0% | growth inhibition [3, 8]: 2% | growth inhibition ([3]; at 50.0 µM): -2.45% | growth inhibition [4, 7]: -2% | growth inhibition [4, 8]: -5% | growth inhibition ([4]; at 50.0 µM): 64.2% | growth inhibition [5, 7]: -2% | growth inhibition [5, 8]: 1% | growth inhibition ([5]; at 50.0 µM): -4.15% | growth inhibition [6, 7]: -2% | growth inhibition [6, 8]: 7% | growth inhibition ([6]; at 50.0 µM): 6.75%

CSc1ccc2c(c1)S[S@@](=O)N2
growth inhibition [1, 7]: -5% | growth inhibition [1, 8]: 55% | growth inhibition ([1]; at 50.0 µM): 35.9% | growth inhibition [2, 7]: -11% | growth inhibition [2, 8]: 61% | growth inhibition ([2]; at 50.0 µM): 1.45% | growth inhibition [3, 7]: 9% | growth inhibition [3, 8]: 34% | growth inhibition ([3]; at 50.0 µM): 56.6% | growth inhibition [4, 7]: -16% | growth inhibition [4, 8]: 33% | growth inhibition ([4]; at 50.0 µM): 18.3% | growth inhibition [5, 7]: 5% | growth inhibition [5, 8]: 96% (active) | growth inhibition ([5]; at 50.0 µM): 51.4% | growth inhibition [6, 7]: -3% | growth inhibition [6, 8]: 38% | growth inhibition ([6]; at 50.0 µM): 62.5%

CN(C)c1ccc(N=Nc2cccc3ccccc23)cc1
growth inhibition [1, 7]: 8% | growth inhibition [1, 8]: 75% (active) | growth inhibition ([1]; at 50.0 µM): 34% | growth inhibition [2, 7]: 3% | growth inhibition [2, 8]: 89% (active) | growth inhibition ([2]; at 50.0 µM): 0.15% | growth inhibition [3, 7]: 10% | growth inhibition [3, 8]: 85% (active) | growth inhibition ([3]; at 50.0 µM): 4.3% | growth inhibition [4, 7]: 1% | growth inhibition [4, 8]: 51% | growth inhibition ([4]; at 50.0 µM): 50.2% | growth inhibition [5, 7]: -5% | growth inhibition [5, 8]: 88% (active) | growth inhibition ([5]; at 50.0 µM): -5.65% | growth inhibition [6, 7]: -6% | growth inhibition [6, 8]: 42% | growth inhibition ([6]; at 50.0 µM): 12.5%

NC(=S)N/N=C/c1ccc(Cl)s1
growth inhibition [1, 7]: -5% | growth inhibition [1, 8]: 80% (active) | growth inhibition ([1]; at 50.0 µM): 87.2% (active) | growth inhibition [2, 7]: -8% | growth inhibition [2, 8]: 29% | growth inhibition ([2]; at 50.0 µM): 47.5% | growth inhibition [3, 7]: -5% | growth inhibition [3, 8]: 36% | growth inhibition ([3]; at 50.0 µM): 67.6% | growth inhibition [4, 7]: -17% | growth inhibition [4, 8]: 9% | growth inhibition ([4]; at 50.0 µM): 11.7% | growth inhibition [5, 7]: -5% | growth inhibition [5, 8]: 62% | growth inhibition ([5]; at 50.0 µM): 57.5% | growth inhibition [6, 7]: -6% | growth inhibition [6, 8]: 44% | growth inhibition ([6]; at 50.0 µM): 87% (active)

CCOC(=O)C(C(=O)OCC)C(=O)c1ccccc1C(=O)c1ccccc1
growth inhibition [1, 7]: -12% | growth inhibition [1, 8]: 44% | growth inhibition ([1]; at 50.0 µM): 60.8% | growth inhibition [2, 7]: -17% | growth inhibition [2, 8]: 23% | growth inhibition ([2]; at 50.0 µM): 34% | growth inhibition [3, 7]: -9% | growth inhibition [3, 8]: 55% | growth inhibition ([3]; at 50.0 µM): 56.9% | growth inhibition [4, 7]: -2% | growth inhibition [4, 8]: 2% | growth inhibition ([4]; at 50.0 µM): 14.8% | growth inhibition [5, 7]: -3% | growth inhibition [5, 8]: 32% | growth inhibition ([5]; at 50.0 µM): 51.5% | growth inhibition [6, 7]: 1% | growth inhibition [6, 8]: 59% | growth inhibition ([6]; at 50.0 µM): 80.6% (active)

Cn1c(C(C)(C)OC(=O)Oc2ccccc2)cnc1[N+](=O)[O-]
growth inhibition [1, 7]: 0% | growth inhibition [1, 8]: 51% | growth inhibition ([1]; at 50.0 µM): 37.1% | growth inhibition [2, 7]: -1% | growth inhibition [2, 8]: 24% | growth inhibition ([2]; at 50.0 µM): 16.8% | growth inhibition [3, 7]: 3% | growth inhibition [3, 8]: 68% | growth inhibition ([3]; at 50.0 µM): 65.5% | growth inhibition [4, 7]: 4% | growth inhibition [4, 8]: 31% | growth inhibition ([4]; at 50.0 µM): 30.4% | growth inhibition [5, 7]: 0% | growth inhibition [5, 8]: 4% | growth inhibition ([5]; at 50.0 µM): 1.35% | growth inhibition [6, 7]: 9% | growth inhibition [6, 8]: 54% | growth inhibition ([6]; at 50.0 µM): 38.8%
